Laboratory results published in the supplement of paper PMC6555819.

Tests used:
Experiment in all cases: PBM binding z-score (relative to random genomic background probes); higher = stronger binding; sequences stand for … in GC…GCGATTGACAGCGTAGAATGAAGG
[1] = tested on: FXR:RXRa (NR concentration 270 nM, RXRa partner concentration 90 nM)
Method in brief: (§1)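 The probes on custom Agilent 4×180K protein-binding microarrays were double-stranded, with 34-nt variable regions bearing direct-repeat seeds, single-nucleotide variants, half-site ablations and random human genomic background sequences. Incubation lasted 1 h with ligand-free nuclear receptor dimers in PBS pH 7.4, 2% milk, 0.02% Triton X-100, 1 mM DTT, 0.2 mg/mL BSA and 0.4 mg/ml salmon testes DNA. Antibodies against each partner (one per run) detected bound dimers, and fluorescence scans were regression-normalized. Binding z-scores take the random background probes as reference.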

[2] = tested on: LXRa:RXRa (NR concentration 270 nM, RXRa partner concentration 90 nM)
Method in brief: as §1

[3] = tested on: LXRa homodimer (NR concentration 270 nM)
Method in brief: as §1

[4] = tested on: LXRb:RXRa (NR concentration 270 nM, RXRa partner concentration 90 nM)
Method in brief: as §1

[5] = tested on: LXRb homodimer (NR concentration 270 nM)
Method in brief: as §1

[6] = tested on: PPARa:RXRa (NR concentration 270 nM, RXRa partner concentration 90 nM)
Method in brief: as §1

[7] = tested on: PPARg:RXRa (NR concentration 180 nM, RXRa partner concentration 90 nM)
Method in brief: as §1

[8] = tested on: PPARg:RXRa 270nM:90nM, anti-RXR (NR concentration 270 nM, RXRa partner concentration 90 nM)
Method in brief: as §1

[9] = tested on: PPARg:RXRa 30nM:10nM, anti-RXR (NR concentration 30 nM, RXRa partner concentration 10 nM)
Method in brief: as §1

[10] = tested on: PPARg:RXRa 90nM:30nM, anti-RXR (NR concentration 90 nM, RXRa partner concentration 30 nM)
Method in brief: as §1

[11] = tested on: PPARg:RXRa DBDmut IVT, anti-RXR (DBD mutation: RXRa K156A/R161A, NR concentration 270 nM, RXRa partner concentration 90 nM)
Method in brief: as §1

[12] = tested on: PPARg:RXRa IVT, anti-PPARg (NR concentration 270 nM, RXRa partner concentration 90 nM)
Method in brief: as §1

[13] = tested on: PPARg DBDmut:RXRa IVT, anti-PPARg (DBD mutation: PPARg1 K132A/R137A, NR concentration 270 nM, RXRa partner concentration 90 nM)
Method in brief: as §1

[14] = tested on: PPARg DBDmut IVT, anti-PPARg (DBD mutation: PPARg1 K132A/R137A, NR concentration 270 nM)
Method in brief: as §1

[15] = tested on: PPARg homodimer (NR concentration 180 nM)
Method in brief: as §1

[16] = tested on: PXR:RXRa (NR concentration 270 nM, RXRa partner concentration 90 nM)
Method in brief: as §1

[17] = tested on: PXR homodimer (NR concentration 270 nM)
Method in brief: as §1

[18] = tested on: RARa:RXR (NR concentration 270 nM, RXRa partner concentration 90 nM)
Method in brief: as §1

[19] = tested on: RARa homodimer (NR concentration 270 nM)
Method in brief: as §1

[20] = tested on: RARb:RXRa (NR concentration 270 nM, RXRa partner concentration 90 nM)
Method in brief: as §1

Sequence	PBM binding z-score [1]	PBM binding z-score [2]	PBM binding z-score [3]	PBM binding z-score [4]	PBM binding z-score [5]	PBM binding z-score [6]	PBM binding z-score [7]	PBM binding z-score [8]	PBM binding z-score [9]	PBM binding z-score [10]	PBM binding z-score [11]	PBM binding z-score [12]	PBM binding z-score [13]	PBM binding z-score [14]	PBM binding z-score [15]	PBM binding z-score [16]	PBM binding z-score [17]	PBM binding z-score [18]	PBM binding z-score [19]	PBM binding z-score [20]
CCTACTGGGCCAAAGGTCATTAATTCCAATGCTC	4.33	4.53	3.47	4.65	0.938	6.19	12.5	10.3	12.4	12.4	5.16	6.79	0.543	0.388	4.75	5.26	2.61	5.93	2.26	4.25
CCTACTGGGTCATCAGGTCATTGATATCAACGTT	4.46	3.76	2.34	3.19	-0.201	4.86	7.61	6.52	4.45	5.99	6.76	7.36	1.4	0.93	3.28	3.76	0.934	4.74	1.85	3.9
TTACCAAGGTGGAAGGTCGTTGATGCACGCCTTG	0.529	0.656	-0.194	0.41	-0.809	2.03	2.43	4.41	1.94	4.21	-0.302	1.09	-0.236	-1.11	0.535	0.751	-0.0879	1.26	-0.0243	0.885
ACCTCTAGGTAAAGTTCAGTGAAAGATCGATAGA	0.698	1.23	0.94	0.893	0.102	1.58	1.08	2.32	0.584	1.63	1.91	1.47	-0.268	0.284	0.684	1.61	1.03	0.806	0.172	2.41
TCATATATGTAAAGGTGAAAGTCGAACGATATGA	0.775	1.41	-0.143	1.2	-0.14	2.68	2.6	3.13	3.73	3.47	1.83	1.99	1.26	0.868	0.62	0.981	-0.319	1.78	0.741	1.96
CCGGACAGGTGAGAAGGTAACTCAGCCTCGATTA	-0.332	-0.196	-0.289	-0.26	-0.839	0.454	0.347	0.118	-0.24	-0.183	1.04	0.612	-0.39	-1.64	0.569	-0.415	-0.227	-0.262	0.0296	0.711
TGTCAAGGTTCAAAGGTAACGTAAGTATCCACAC	6.06	5.12	1.39	3.74	0.581	5	6.29	6.26	3.14	5.92	-0.0297	3.17	0.246	0.633	3.16	4.14	0.595	5.82	0.446	3.32
CCTTACGGGTCAAGGCTATAGCACGGGTGGTACG	5.49	3.26	-0.261	2.59	-0.119	4.88	3.91	4.41	1.45	2.99	1.68	3.1	-0.373	-0.381	1.08	2.58	-0.208	3.68	0.855	3.98
AGAACGAGGGAAATGAGTTGATAGCACGGGTGGC	-0.469	-0.525	-0.561	-0.828	-0.449	-0.481	0.813	-0.497	-0.0468	-0.319	-0.231	-0.564	0.432	-0.941	-0.441	-0.411	0.0651	-0.474	-0.0061	-0.45
CCGACTGGGGCAAGGTTCCCATAACGCACAGCCA	-0.116	-0.36	-0.312	-0.226	-1.24	1.17	3.1	3.89	2.1	3.38	2.36	3.12	-0.684	-0.962	0.192	-0.613	-0.376	-0.115	-0.502	0.825
CAGCCTAGGTCCGGGCCAGTATAGGAGGAACGTT	-0.987	-1.11	-0.834	-1.41	-1.47	-1.78	-0.191	-0.878	-0.996	-1.2	-1.2	-1.1	-2.15	-1.84	-1.61	-1.01	-0.992	-1.12	-1.43	-0.671
ATCTCTAGGTAACCAAGTTCGGTGAATGCCGAAC	0.162	0.167	0.0553	0.11	0.555	0.569	0.336	0.74	0.0695	0.909	3.09	2.93	1.06	1.09	0.509	0.501	0.469	0.415	0.268	0.571
TTGCCAAGGTGAGCTGAGGTCGTTGATCCAACTC	1.5	0.918	-0.266	0.415	-1.74	1.46	-0.358	0.302	-0.768	-0.564	0.582	1.28	-1.28	-1.13	-0.789	4.61	0.057	1.33	-0.704	1.73
CGTCCAAGGTCAATGCTACGTCAGTGAAAGCATT	6.6	4.58	0.394	3.37	0.412	4.89	3.32	4.18	1.44	3.3	3.21	3.16	1.41	-0.403	2.71	3.7	0.586	3.85	0.867	4.96
ATCTCTGGGTAAAGTTCAGTGAAAGATCGATAGA	1.19	1.87	1.6	1.39	1.23	2.87	4.06	5.26	3.21	4.78	1.98	2.87	0.904	1.34	1.32	2.12	1.91	1.55	1.47	2.73
TCTTGTAGATCAAGCAGGTTGAGAAAGCCTGAGT	0.128	0.187	-0.471	-0.223	-0.57	0.441	-0.512	0.973	2.32	1.66	1.7	0.256	-0.788	-0.244	-0.463	0.124	-0.29	-0.172	-0.364	-0.242
TCATATAGCTAATACAGGTGAAAGTCGGCATCTA	0.322	0.835	0.0705	0.543	-0.0868	1.17	0.706	1.77	3.13	2.35	1.68	0.828	0.761	0.528	0.511	0.475	-0.0901	0.626	0.67	0.139
CAGCCTAGGTCAGGGCCAGTATAGGAGGAACGTT	1.63	0.984	0.0185	0.506	-0.929	2.13	0.978	1.03	0.126	0.524	0.848	1.84	-0.882	-1.52	1.03	0.272	-0.731	1.2	-0.0375	3.6
CCTTACGGGTCACGAGGTTATATCACGACGAGCG	7.05	4.73	0.668	4.12	-0.0743	6.05	7.17	6.76	3.62	5.46	4.44	5.64	1.38	0.342	2.85	4.59	0.517	5.8	0.866	4.5
TCATATAGGTAAACAGGTGAAATTCCGTAAGTTA	1.25	1	0.35	1.2	-0.0512	2.32	2.75	3.22	4.19	3.8	4.59	4.41	1.27	1.49	1.3	1.03	0.625	1.67	2.19	0.689
GCTAGCAGGCCATTGGGGTCACTCAATGACGGGC	2.93	2.47	-0.298	3.06	-0.749	4.28	1.95	3.1	0.521	2.17	0.93	2.42	-0.918	-0.85	1.48	5.48	8.59	5.19	-0.69	3.01
CGAACTAGGTCAAGGACAGTGAATCTCCGCACGC	3.29	2.29	0.163	1.51	-0.597	4.64	7.4	6.24	3.8	6.11	8.2	8.25	4.79	1.98	2.91	1.18	-0.052	2.3	0.629	3.94
CCTAGTTGGTCAAGGTCACACACGCTATAGGTAC	4.71	4.18	2.66	3.92	1.23	4.33	3.35	3.96	1.66	3.2	2.68	3.52	0.555	1.3	4.56	4.41	2.97	4.88	4.38	4.17
ACTATTAGTTGACTTAGGGCACCCGATACGACGC	-0.0668	-0.208	0.0685	-0.198	0.757	-0.213	0.894	0.204	0.268	0.525	0.28	0.339	1.12	1.59	0.282	-0.159	0.392	0.226	1.18	0.663
TGTACAGGGTCAAAGGCCAGAGTACGAATGTCGA	7.25	4.91	-0.0298	4.39	0.326	6.34	8.21	7.42	5.22	7.52	2.29	5.22	1.24	1.55	1.87	4.52	-0.0944	6.38	0.38	4.42
CAAACTAGTTCACGAAAGGTCAAAGTCGAATGAC	6.34	7.45	7.18	6.48	2.77	5.65	4.37	5.37	2.24	4.32	2.5	3.57	1.49	0.645	5.52	6.88	5.53	7	3.03	4.89
AGAATGAGGTTAACATCAGGGAAACAGAATACAT	2.93	2.97	-0.211	2.21	-0.23	4.3	3.36	3.34	1.39	2.46	3.52	3.79	1.84	1.16	1.12	1.43	0.184	2.81	0.181	2.32
TCGAGTAGGTTAGTCGGGGCATCCAGCCAACATA	0.256	0.187	-0.411	0.296	-1.13	0.822	-0.0152	0.685	0.993	0.766	2.28	2.09	-0.561	0.0213	-0.139	0.0331	-0.0889	0.263	-0.138	0.628
CGAACTAGGTCATCCAGGACAGTGAGTACATTGA	4.32	2.81	0.741	1.9	0.24	4.49	7.45	6.5	3.99	5.85	8.47	8.31	2.59	1.36	2.5	2.8	8.11	2.46	0.186	3.92
